# Screening results from PubChem.
# The full list was thinned out, with hits kept by preference.
# ERK EGF block: inhibitors of EGF-stimulated ERK signaling pathway | HEK293-V1b, EGF-stimulated phospho-ERK AlphaScreen | actives 0.41% (n = 130,000) | AID 1454 | Potency, µM (titrated, usually from 11.5 µM), without a hit: at the highest dose activity change, negative = inhibition, hits mostly inhibitors; active = well fitted inhibition curve with a large enough effect;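 also: plate controls were stimulated vehicle wells for no effect and unstimulated vehicle basal for full effect; nearly all actives have a fitted effect of over 55% in size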
#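 Cell line HEK293 (stable V1b), low serum overnight. Pretreatment: compound 30 min, 37C. EGF 25 nM, 5 min. Detection: SureFire AlphaScreen, 5 h RT. AC50 via standard Hill equation.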
# * hit, by the source's call; [ ] = another dose, or the depositor's remark. Potency is read from the fitted curve at half-maximal effect.
SMILES,ERK EGF block
CCc1c(C)nc2ncnn2c1Nc1ccc(C)c(C)c1,22µM*
CC(Cc1ccc(O)c(O)c1)(NN)C(=O)O (configuration not stated),23%
O=C(O)c1ccc(NS(=O)(=O)c2ccsc2C(=O)O)cc1,3%
COc1ncc2nc(-c3ccc(Cl)cc3)c(=O)n(CCc3ccccc3)c2n1,6%
COc1ccc(C(=O)/C=C/Nc2ccc([N+](=O)[O-])cc2)cc1,1%
CNC(=O)[C@H]1O[C@H](n2cnc3c(NCc4cccc(I)c4)nc(Cl)nc32)[C@@H](O)[C@@H]1O,-2%
O=C(O)c1cccc(Nc2cc(Cl)c3nonc3c2[N+](=O)[O-])c1,0%
CC(C)(C)c1ccc(OCCOc2ccc(C(C)(C)C)cc2NC=O)c(NC=O)c1,32µM*
COc1ccc(CCNCC(O)COc2cccc(Br)c2)cc1 (configuration not stated),-2%[57.5 µM]
COc1ccc(Oc2ncc3ncc(=O)n(C[C@H]4CCCO4)c3n2)cc1,-4%
CC1(C)CC[C@]2(C(=O)O)CC[C@]3(C)C(=CCC4[C@@]5(C)CC[C@H](O)C(C)(C)[C@@H]5CC[C@]43C)C2C1 (some centres not stated),-7%
CC(C)(C)c1cc(Br)c(O)c(N=Nc2ccc(S(=O)(=O)N3CCOCC3)cc2)c1,25µM*
CCN1C(c2ccccc2)=C(c2ccccc2)S/C1=C/C=C1\SC(=S)N(C)C1=O,3.2µM*
CCCC[C@H]1C[C@@H]1[C@@H]1N(P(=O)(c2ccccc2)c2ccccc2)C[C@@](O)(c2ccccc2)CC12CC2,21%
CN1CCCC2(CCN(C(=O)c3cc(C(F)(F)F)cc(C(F)(F)F)c3)CC2)C1,-4%
Cc1ccccc1NC(=S)NCC1CCC(CNC(=S)Nc2ccccc2C)CC1 (configuration not stated),7%[57.5 µM]
CCOC(=O)C1CCN(c2ncnc3c2cnn3-c2ccc(OC)cc2)CC1,10%[57.5 µM]
O=C(Oc1cccc(Nc2ncnc3ccccc23)c1)c1cccnc1,14µM*
COC(=O)[C@@]1(Cc2ccccc2)[C@H]2c3cc(C(=O)N4CCCC4)n(CC4CC4)c3C[C@H]2CN1C(=O)c1ccccc1,0%
C[C@@H]1Oc2ccccc2C=C1/C=C/C(=O)O,1%
CN(C(=O)COC(=O)c1ccc2c(c1)OCCO2)c1ccccc1,-13%
CC1CCCN(C2=C(Cl)C(=O)N(c3cccc(Cl)c3)C2=O)C1 (configuration not stated),1%
CCOc1ccc(C(=O)NC2=NCCS2)cc1,-2%
COc1ccccc1N1CCN(/N=C/c2cccc(OC)c2O)CC1,-9%
CC(C)C(=O)N1CCN(c2ccc(NC(=O)COc3ccccc3[N+](=O)[O-])cc2)CC1,32µM*
SMILES,ERK EGF block
COc1ccc2c(c1)O[C@@H](c1cccc(C(F)(F)F)c1)[C@H](OC(=O)N[C@H](C)C1CCCCC1)C2=O,0%
COc1cccc(Cn2c(=O)c(C)nc3cnc(OCc4ccccc4)nc32)c1,0%
CC(=O)c1ccc(NC(=O)COC(=O)c2ccccc2N=Nc2ccc(N(C)C)cc2)cc1,28%
CCCCC(c1nnnn1CCOC)N1CCN(Cc2ccccc2)CC1 (configuration not stated),9%
CCCCNc1nc(C)nc2c1nc(-c1ccccc1)n2CCN1CCCCC1,-7%
COC(CNC(=O)c1ccc2c3c(onc13)-c1ccccc1C2=O)OC,35µM*
COC(=O)N1CCC2(CC1)CN(C(=O)Nc1cccc(F)c1)C2,-1%
CN(C)c1cccc2c1C(=O)c1ccccc1C2=O,13µM*
O=C(O)C(O)C(O)(Cc1ccc(O)cc1)C(=O)O (configuration not stated),-11%
COc1ccc(-n2nc([N+](=O)[O-])c(=NCc3cccnc3)n2O)cc1,-5%
COc1ccc2c(c1)O[C@H](c1ccc3c(c1)OCO3)[C@@H](OC(=O)NCc1ccco1)C2=O,-8%
Cc1sc2ncnc(N/N=C/c3ccc(O)cc3)c2c1C,-2%
CC(=O)O[C@@H](C)C#C[Si](C)(C)c1ccccc1,-11%
Cc1ccc(S(=O)(=O)N/N=C/c2cccn2-c2ccc(Cl)cc2)cc1,2%[57.5 µM]
O=C(NCC1CCCO1)/C(=C\c1ccco1)NC(=O)c1ccc(Cl)cc1 (configuration not stated),8%
Cc1ccc(-c2csc3ncnc(Nc4ccc(C(=O)O)cc4)c23)cc1,10%[57.5 µM]
Cc1ccccc1OCC(O)Cn1c(=N)n(Cc2ccccc2)c2ccccc21 (configuration not stated),32µM*
CC(=O)NC(=S)Nc1ccccc1N1CCN(C(=O)c2ccccc2)CC1,32µM*
CC[N+](C)(CC)CC(O)COCC1COc2ccccc2O1 (configuration not stated),3%
COc1cccc(Cn2c(=O)cnc3cnc(Oc4cccc(Cl)c4)nc32)c1,10%
O=C(Nc1ccc(Cl)c(S(=O)(=O)N2CCOCC2)c1)c1ccc(OCC2CCCO2)cc1 (configuration not stated),14µM*
COC(=O)N1C2(C=CC1(C)C(=O)NCc1ccc(N(C)C)cc1)CCCCC2 (configuration not stated),5%
CCN(CC)C(=O)CN1C(=O)c2cccc3cccc(c23)C1=O,-5%
O=S(=O)(CCC(F)=C(F)F)c1nnnn1C1CCCCC1,-9%
CCCCCC(=O)O[C@H](CC(=O)O)C[N+](C)(C)C,-2%
CCCCN1CCC(n2c(=O)[nH]c3ccccc32)CC1,10%
O=c1[nH]c(=O)c2nc(Br)n(C3OC(CO)C(O)C3O)c2[nH]1 (configuration not stated),22%
CC(C)N1C(=O)S/C(=C/c2ccccc2OCc2ccc(C(=O)O)cc2)C1=O,-2%
